Molecules are shown by their SMILES. Results filed as inconclusive are left out. Unmarked numbers belong to inactive results. The source made the active and inactive calls. Calls follow the shape of the dose curve; as a rule, active = well fitted curve in the direction sought with a large enough effect; inconclusive = small, poorly fitted or top-dose-only effect, or another doubt; inactive = no such curve, though single readings can be large; an effect the other way counts as inactive or inconclusive.

Test system in the first assay: not listed separately
Briefly: Primary qHTS for inhibitors of La Crosse Virus (LACV) - induced cell death in SH-SY5Y cells (AID 1508616).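 Also: top concentration of the series differs between compounds; 0% = infected DMSO wells and 100% = uninfected DMSO wells; higher means more rescue of cells from virus-induced death.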 To be noted: SH-SY5Y LACV cytopathicity rescue, ATP luminescence, 6 d; series mostly up to 4.29 µM; activity change: at the top concentration. Summed up:
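SH-SY5Y cells (6000/well) plated 24 h, then given compounds by pin transfer and LACV at 0.01 MOI for 6 days at 37C. Viability measured by ATPLite luminescence, normalized to infected DMSO and uninfected DMSO.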
Take `COP(=S)(OC)Oc1ccc(SC)c(C)c1`: the “activity change” value is -6.18%.

Consider `O=c1oc2ccccc2c(O)c1Cc1c(O)c2ccccc2oc1=O`, for which the “activity change” value was 3.25%.

With `CN1C(=O)COc2c(C(=O)NC3CN4CCC3CC4)cc(Cl)cc21` (centres undefined), the “activity change” value is -5.62%.

Turning to `CCCCCCCCCC(=O)O[C@H]1CC[C@H]2[C@@H]3CCC4=CC(=O)CC[C@@H]4[C@H]3CC[C@]12C`, the “activity change” value was -11.4%.

Turning to `CC(C(=O)c1ccccc1)N(C)C` (centres undefined), the “activity change” value is 0.364%.

With `O=c1c(C2CC(c3ccc(-c4ccc(Br)cc4)cc3)Cc3ccccc32)c(O)sc2ccccc12` (centres undefined), the “activity change” value is 3.03%.

As to `CN(C)CCc1c[nH]c2cccc(OP(=O)(O)O)c12`, the “activity change” value was -14.6% [at 8.54 µM].

On to `O=C1OC(CCN2CCCCC2)OC1(c1ccccc1)c1ccccc1` (centres undefined), for which the “activity change” value was -8.48%.

Take `CCC(C)(C)c1ccc(O)cc1`: the “activity change” value is 1.74%.

With `NC(=O)c1cc([N+](=O)[O-])cc([N+](=O)[O-])c1`, the “activity change” value was -6.62%.

Turning to `CC1(C)C(C=C(Cl)Cl)C1C(=O)OC(C#N)c1cccc(Oc2ccccc2)c1` (centres undefined), the “activity change” value was 14.9%.

As for `CCc1cc2c(s1)-n1c(C)nnc1CN=C2c1ccccc1Cl`, the “activity change” value was -3.2%.

Regarding `CCC(C)C(C)(COC(N)=O)COC(N)=O` (centres undefined), the “activity change” value was -0.999%.

On to `C#C[C@]1(O)CC[C@H]2[C@@H]3CCC4=CC(=O)CC[C@]4(C)[C@H]3CC[C@@]21C`, for which the “activity change” value was 6.92%.

Take `C[C@]12CC[C@@H]3c4ccc(OC(=O)N(CCCl)CCCl)cc4CC[C@H]3[C@@H]1CC[C@@H]2O`: the “activity change” value was 13.3%.

As for `ClCCN1CCCC1`, the “activity change” value is -10.7%.

As for `COc1cccc2c1C(=O)c1c(O)c3c(c(O)c1C2=O)C[C@@](O)(C(=O)CO)CC3OC1CC(N2CCOC(OC)C2)C(O)C(C)O1` (some centres undefined), the “activity change” value is 23.4%.

The target in a further assay is Calcium and integrin-binding protein 1 (Homo sapiens) (UniProt Q99828). Description: Validation qHTS for Identification of Calcium Integrin Binding protein 1 (CIB1) Competitor (AID 1508618). Also: % is scaled to controls: 0 for no effect and ±100 for the full control effect. The conditions noted are these: CIB1-GST / FITC-alphaIIb peptide fluorescence polarization; series mostly up to 114 µM; activity change, negative = inhibition: at the top concentration. The essentials: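 Displacement of FITC-alphaIIb peptide (100 nM) from CIB1-GST (1 uM) is monitored by polarization in quantitative HTS format; buffer carries 5 mM CaCl2 and 125 mM NaCl at pH 7.4, incubations are at room temperature.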
Chain of Calcium and integrin-binding protein 1 (Homo sapiens) (Q99828 whole entry, looked up): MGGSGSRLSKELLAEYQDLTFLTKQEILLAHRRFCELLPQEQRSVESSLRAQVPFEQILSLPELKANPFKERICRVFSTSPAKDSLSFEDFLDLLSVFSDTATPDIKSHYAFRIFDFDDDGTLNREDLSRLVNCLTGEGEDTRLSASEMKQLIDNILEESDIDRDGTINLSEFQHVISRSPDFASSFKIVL
(In general: In qHTS, concentration-response curves come from the screen itself.)
As for `Cc1ncsc1CCCl`, the “activity change, negative = inhibition” value is 5.6%.

On to `COc1ccc2c(c1OC)C(=O)O[C@H]2[C@@H]1c2cc3c(cc2CCN1C)OCO3`, for which the “activity change, negative = inhibition” value was 6.42%.

In the case of `CCCCCN(C)CCC(O)(P(=O)(O)O)P(=O)(O)O`, the “activity change, negative = inhibition” value was 5.03%.

In the case of `CC(C)(C)NCC(O)c1ccccc1Cl` (centres undefined), the “activity change, negative = inhibition” value was 13.1%.

For the compound `C=C(C)[C@H]1CN[C@H](C(=O)O)[C@H]1CC(=O)O`, the “activity change, negative = inhibition” value was 2.86%.

A further assay has the same target. Description: Primary qHTS for Identification of Calcium Integrin Binding Protein 1 (CIB1) Competitor (AID 1508620).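 Also: GST tagged CIB1 binding a fluorescein labelled alphaIIb integrin peptide tracer; top concentration of the series differs between compounds; % is scaled to controls: 0 for no effect and ±100 for the full control effect.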 To be noted: CIB1-GST / FITC-alphaIIb peptide fluorescence polarization; series mostly up to 114 µM; activity change, negative = inhibition: at the top concentration. Summed up:
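Fluorescence polarization competition: GST-tagged CIB1 (1 uM final) preincubated with compound 15 min at room temperature, then FITC-labelled alphaIIb peptide (100 nM final) added. After 15 min at room temperature, polarization read at Ex 480/Em 540.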
In the case of `COP(=S)(OC)Oc1ccc(SC)c(C)c1`, the “activity change, negative = inhibition” value is -4.65%.

As to `Cc1ncsc1CCCl`, the “activity change, negative = inhibition” value was -1.54%.

As to `COc1ccc2c(c1OC)C(=O)O[C@H]2[C@@H]1c2cc3c(cc2CCN1C)OCO3`, the “activity change, negative = inhibition” value was -0.725%.

Regarding `CN1C(=O)COc2c(C(=O)NC3CN4CCC3CC4)cc(Cl)cc21` (centres undefined), the Potency result is “inactive”.

Regarding `CCCCCCCCCC(=O)O[C@H]1CC[C@H]2[C@@H]3CCC4=CC(=O)CC[C@@H]4[C@H]3CC[C@]12C`, the “activity change, negative = inhibition” value was -11%.

For the compound `CC(C(=O)c1ccccc1)N(C)C` (centres undefined), the “activity change, negative = inhibition” value was -2.48%.

In the case of `CN(C)CCc1c[nH]c2cccc(OP(=O)(O)O)c12`, the “activity change, negative = inhibition” value is 3.22% [at 228 µM].

As to `O=C1OC(CCN2CCCCC2)OC1(c1ccccc1)c1ccccc1` (centres undefined), the “activity change, negative = inhibition” value is 0.596%.

Regarding `CCC(C)(C)c1ccc(O)cc1`, the “activity change, negative = inhibition” value was -1.9%.

`CC(C)(C)NCC(O)c1ccccc1Cl` (centres undefined): the “activity change, negative = inhibition” value is -2.35%.

With `NC(=O)c1cc([N+](=O)[O-])cc([N+](=O)[O-])c1`, the “activity change, negative = inhibition” value was -4.19%.

On to `CCc1cc2c(s1)-n1c(C)nnc1CN=C2c1ccccc1Cl`, for which the “activity change, negative = inhibition” value was -6.54%.

Source of the values: PubChem BioAssay (NCATS).
